Only some compounds are listed: those with a hit (about 5.7% of all), similar ones and a draw of the others.
hcDAF-12 act: H. contortus DAF-12 nuclear receptor activators, primary screen, cell-based, luminescence, HEK293, lit1-tk-luc reporter; HEK293 hcDAF-12 lit1-tk-luc reporter; 0% DMSO, 100% Δ7-dafachronic acid; activation, % at 6.8 µM; 1.4% of 370,000 active; AID 652067, 2013;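 active = activation above the mean of all tested compounds plus 3 SD, cut at about 5.5% in these data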;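 note: 100% = response to 3 µM Δ7-dafachronic acid high control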
AHR activator: AHR activators, primary screen, cell-based, luminescence, luciferase reporter, human; Aryl hydrocarbon receptor (Homo sapiens), P35869; AHR-responsive luciferase reporter cells; activation, % at 5 µM; 2.5% of 320,000 active; AID 2796, 2010; in the data active = activation above about 47%;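 note: 0% = vehicle wells and 100% = reference agonist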
Target sequence (P35869 whole entry, looked up): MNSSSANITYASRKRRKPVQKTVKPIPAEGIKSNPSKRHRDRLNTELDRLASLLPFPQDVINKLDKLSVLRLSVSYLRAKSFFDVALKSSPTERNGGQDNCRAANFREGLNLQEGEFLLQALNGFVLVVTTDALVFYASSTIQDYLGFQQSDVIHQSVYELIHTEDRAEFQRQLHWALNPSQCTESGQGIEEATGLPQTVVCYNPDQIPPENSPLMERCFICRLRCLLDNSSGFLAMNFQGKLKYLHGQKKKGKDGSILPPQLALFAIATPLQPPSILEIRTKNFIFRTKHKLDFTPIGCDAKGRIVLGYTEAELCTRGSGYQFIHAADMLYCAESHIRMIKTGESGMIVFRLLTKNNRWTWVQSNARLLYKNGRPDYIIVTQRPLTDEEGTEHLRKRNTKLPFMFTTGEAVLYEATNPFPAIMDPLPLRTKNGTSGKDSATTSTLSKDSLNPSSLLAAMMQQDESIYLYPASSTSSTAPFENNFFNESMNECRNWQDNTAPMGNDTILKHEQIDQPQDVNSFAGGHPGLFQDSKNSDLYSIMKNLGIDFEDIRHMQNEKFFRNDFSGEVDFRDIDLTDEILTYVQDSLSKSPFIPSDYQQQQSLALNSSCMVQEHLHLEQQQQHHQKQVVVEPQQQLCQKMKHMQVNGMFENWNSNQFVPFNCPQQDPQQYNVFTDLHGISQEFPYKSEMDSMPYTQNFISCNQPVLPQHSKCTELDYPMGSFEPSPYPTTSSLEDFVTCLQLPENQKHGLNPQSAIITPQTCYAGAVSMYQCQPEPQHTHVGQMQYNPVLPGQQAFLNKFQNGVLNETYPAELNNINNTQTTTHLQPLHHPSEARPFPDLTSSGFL
hgDAF12 agonist: H. glycines DAF-12 receptor agonists, primary screen, cell-based, luminescence, HEK293, GAL4 fusion, UAS-luciferase; Nuclear hormone receptor DAF-12 (Heterodera glycines), GAL4 fusion; HEK293 GAL4-hgDAF12 UAS-luciferase reporter, agonist luminescence; normalized to butyrate control; activation, % at 6.8 µM; 1.8% of 370,000 active;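 active = activation above a cutoff set at the mean of all screened compounds plus 3 SD, cut at about 10% in these data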;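 note: 0% = DMSO wells and 100% = sodium butyrate wells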
ssDAF-12 act: S. stercoralis DAF-12 nuclear receptor activators, primary screen, cell-based, luminescence, HEK293, GRIP1 co-expression, lit1-tk-luc | Nuclear hormone receptor DAF-12 (Strongyloides stercoralis) | HEK293 ssDAF-12/GRIP1 lit1-tk-luc reporter; % of 3 µM dafachronic acid response | activation, % at 6.8 µM | 1% of 370,000 active;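 active = activation above the mean over all tested compounds plus 3 SD, cut at about 0.9% in these data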;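 note: 0% = DMSO-only wells and 100% = 3 µM delta7-dafachronic acid wells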
DAX1 inh-1: DAX1 (NR0B1) inhibitors, primary screen, cell-based, HEK293, Gal4-DAX1, luciferase luminescence. HEK293 Gal4-DAX1 luciferase reporter. inhibition, % at 6.75 µM. 0.99% of 340,000 active. AID 504766, 2011;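 active = inhibition above the mean over all tested compounds plus 3 SD, cut at about 4.2% in these data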;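 note: 0% = DAX1-transfected cells with DMSO and 100% = empty-vector control cells with DMSO; inhibition shows as a rise in luminescence from relieved DAX1 repression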
DAX1 inh-2: DAX1 (NR0B1) inhibitors on StAR promoter, primary screen, cell-based, luminescence, SF-1 (NR5A1), full-length DAX-1; 1.1% of 370,000 active; inhibition, % at 6.8 µM; HEK293T StAR-luciferase reporter, SF-1/DAX-1 repression relief;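 active = inhibition above the mean over all tested compounds plus 3 SD, cut at about 3.6% in these data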;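 note: 0% = DAX-1 cells with DMSO and 100% = cells lacking DAX-1 with DMSO; higher inhibition means more luminescence from relief of DAX-1 repression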
An asterisk follows results filed as active; nt = no result given.

SMILES | hcDAF-12 act | AHR activator | hgDAF12 agonist | ssDAF-12 act | DAX1 inh-1 | DAX1 inh-2
O=C(CSc1nccn1-c1ccc(Cl)cc1)Nc1ccc2c(c1)OCO2 | -3 | 53* | -3 | -1 | -1 | -2
Oc1ccc2ccccc2c1C=NCc1ccccc1 | 2 | 56* | -6 | -1 | 1 | -1
CC(=O)Oc1ccccc1Cn1c(C)c(C(=O)NCc2ccccc2C(F)(F)F)sc1=O | -2 | nt | 1 | -1 | nt | -1
Cc1cc(-c2cc(NC(=O)Cc3c[nH]c4ccccc34)ccc2N(C)c2cccnc2)ccc1F | -1 | nt | -1 | 0 | nt | 0
COC(=O)c1cc2c(cc1N)OCCO2 | 2 | 2 | 1 | -1 | 4 | 1
C=CCc1c(C)nc(-c2ccccc2)nc1N/N=C(\C)c1ccc(N)cc1 | 1 | 51* | 4 | -1 | 0 | 1
Nc1cc(C(=O)OCC(=O)NNC(=O)c2cccs2)ccc1Cl | 1 | 0 | 1 | 0 | -1 | -1
COc1cccc(NC(=O)Nc2nnc(-c3ccccc3SCc3ccccc3)s2)c1 | -1 | 12 | 1 | -1 | 0 | 0
COc1cccc(/C=N/Nc2nccnc2Cl)c1O | 2 | nt | 4 | 0 | -8 | -3
C/C(=N\Nc1nc(-c2ccccc2O)nc2ccccc12)c1ccccc1 | 5 | 53* | 5 | 0 | -2 | 1
Cn1cc(C(=O)C(=O)N2CCc3ccccc32)c2ccccc21 | -3 | 63* | 1 | 0 | -1 | 0
O=C(Nc1ccc(Cl)c(Cl)c1)Nc1nccs1 | 0 | 59* | 8 | -1 | -1 | -1
C[C@H]1[C@H](C)CC[C@]2(C(=O)O)CC[C@]3(C)C(=CC[C@@H]4[C@@]5(C)CC[C@H](O)C(C)(C)[C@@H]5CC[C@]43C)[C@H]12 | 2 | -4 | 0 | -1 | 0 | 0
COc1ccc(CCN2Cc3c(cccc3[N+](=O)[O-])C2=O)cc1OC | -1 | -2 | 2 | -1 | -1 | 0
CCN(C(=O)c1cccnc1SC)C12CC3CC(CC(C3)C1)C2 | -1 | -4 | 1 | -1 | 1 | 0
CCn1c(COc2ccccc2)nnc1SCC(=O)Nc1ccc(N2CCOCC2)cc1 | -2 | 5 | -1 | -1 | -2 | -1
Nc1nnnn1CC(=O)N/N=C/c1ccccn1 | -2 | 0 | -1 | -1 | nt | 1
Cc1c(NC(=O)C2CCCN2S(=O)(=O)c2cccc3nsnc23)cccc1C(=O)O (configuration not stated) | 0 | -2 | -1 | 0 | 0 | 0
Cc1ccc(-c2cc(C(=O)NN=Cc3cccc4ccccc34)[nH]n2)cc1C | 0 | nt | 12* | -1 | nt | -2
Cc1onc(-c2ccccc2)c1C(=O)NCCc1ccc(S(N)(=O)=O)cc1 | 0 | 76* | 1 | -1 | 1 | 0
CCc1ccc(Nc2nc(C)cc(C)n2)cc1 | 3 | 21 | 11* | -1 | 0 | 1
COc1ccc(-n2cc(C(=O)c3ccccc3O)cn2)cc1 | 5 | -4 | 11* | 0 | 0 | 4
O=C(CCC(=O)c1ccc[nH]1)c1ccc(Cl)cc1 | 6.0* | -6 | 12* | -1 | 3 | 1
CC(C)(C)CCN1CCC[C@H](NC(=O)COc2ccc(F)c(Cl)c2)C1 | 1 | nt | -3 | -1 | nt | nt
Cc1ccccc1-n1c(SCC(=O)NCC2CCCO2)nc2c([nH]c3ccccc32)c1=O (configuration not stated) | 0 | 14 | -2 | -1 | -1 | -1
SMILES | hcDAF-12 act | AHR activator | hgDAF12 agonist | ssDAF-12 act | DAX1 inh-1 | DAX1 inh-2
CN1CCN(c2cnn(-c3ccccc3)c(=O)c2Br)CC1 | 0 | 1 | 3 | -1 | 0 | 1
OC(COc1ccc(Br)cc1)Cn1ccnc1 (configuration not stated) | -2 | 20 | -1 | 0 | -1 | 0
COc1ccc(C(c2c[nH]c3ccccc23)c2c[nH]c3ccccc23)cc1O | 5 | 28 | 5 | 2.8* | 3 | -1
O=C(c1ccc(Cl)cc1)N1CCc2ccccc21 | 1 | -2 | 4 | -1 | 1 | 0
CCOc1ccc(NC(=O)Nc2cc(-c3ccccc3)sc2C(=O)OC)cc1 | 4 | 47* | 0 | -1 | 1 | 0
OC[C@@H]1CN(Cc2ccc(Cl)cc2)C[C@H](n2cnc3c(NC4CC4)ncnc32)O1 | -2 | nt | -1 | -2 | nt | 0
CCOC(=O)c1sc(N)c(C#N)c1CSc1nc2ccc(C)cc2[nH]1 | 1 | 70* | -5 | -1 | 0 | -1
Cc1ccc(-n2nc(C)c3c(C(=O)OCC(=O)N(C)C4CCS(=O)(=O)C4)cc(-c4ccccc4)nc32)cc1 (configuration not stated) | 6.2* | 2 | -3 | -1 | 0 | 0
O=C(O)c1cccc(-c2ccc(/C=N/n3cnc4sc5c(c4c3=O)CCCC5)o2)c1 | nt | 2 | nt | nt | nt | nt
c1ccc2c(c1)Cn1c-2nc2ccccc21 | 6.0* | -5 | 13* | 0 | 1 | 3
Cc1cc(NC(=O)c2cccs2)ncc1NC(=O)C(C)(C)C | 3 | 7 | 10 | 1.1* | 2 | 3
COc1ccc(NC(=O)C(c2ccc(OC)cc2)n2c(=O)c(-c3cc4ccccc4[nH]3)nc3ccccc32)cc1 (configuration not stated) | 3 | nt | -1 | 0 | nt | -1
COc1cc2[nH]c(=S)nc(NCc3cccs3)c2cc1OC | 0 | 60* | -4 | -1 | 1 | 1
CC1CCCN(C(=O)c2cc(F)c(F)cc2Cl)C1 (configuration not stated) | 0 | 0 | -2 | -2 | 0 | 0
Cc1ccccc1-n1nc2c(c1NC(=O)c1ccc(S(=O)(=O)N(C)C)cc1)CSC2 | 5.9* | -1 | -2 | -1 | 0 | 1
CCOC(=O)c1c(C)[nH]c(C(=O)OCc2ccc([N+](=O)[O-])cc2)c1C | 0 | 53* | -1 | -1 | 0 | 0
COc1cccc(-c2ccc3c(c2)[C@@H]2C[C@H]4[C@@H](CN2CC3)[C@H](C)ON4C)c1 | 0 | nt | 0 | 0 | nt | 0
O=C(Nc1ccc(Cl)c(Cl)c1)NC1CCS(=O)(=O)C1 (configuration not stated) | -2 | 4 | 4 | -2 | 2 | 0
Oc1ccc(Cl)cc1C(C#Cc1ccccc1)N1CCOCC1 (configuration not stated) | -1 | 13 | 0 | 0 | 0 | 0
